RMI FANCM FP: blocks RMI1/RMI2 complex binding to FANCM MM2 peptide; Fluorescence polarization, RMI core complex with F-MM2 peptide; active compounds read low; FP signal (polarization) at 33 µM; 70,000 compounds, 0.58% hits; in the data active means FP signal below about 40
The depositor's hits bear a star; ! = repeats disagree. This is one part of a sample in which hits are shown more often than they occur.

SMILES	RMI FANCM FP
Cc1ccc(S(=O)(=O)N=C2C=CC(=NS(=O)(=O)c3ccc(C)cc3)C=C2)cc1	0*
Cc1ccc(C2CC(c3cccs3)=NN2C(=O)CSc2nc(=O)n3ccc(C)cc3n2)cc1 (stereo unspecified)	88
COc1ccc(-c2nn(-c3ccccc3)cc2CN(Cc2ccccc2)C(=O)/C=C/C(=O)O)cc1	61
CC(CCC(=O)N/N=C/c1c[nH]c2ccccc12)C1CCC2C3C(O)CC4CC(O)CCC4(C)C3CCC12C (stereo unspecified)	21*
COc1ccc(N2CCN(CCNC(=O)c3cccc(F)c3)CC2)cc1	66
CSc1ncc(C#N)c2nc(-c3ccc(N(C)C)cc3)nn12	-1*
Cc1ccc(C)c(OCC(=O)N2CCC(C)CC2)c1	67
O=[N+]([O-])c1ccc(Sc2ccccc2)c(Cl)c1	53
CC(C)(C)NCC(O)COc1cccc2c1C[C@H](O)[C@H](O)C2 (stereo partly specified)	-57*!
COc1ccc(-c2nn(-c3ccccc3)cc2/C=C2\SC(=O)NC2=S)cc1	27*
Cc1ccc(/C=c2\sc3nc(=O)c(C)nn3c2=O)o1	70
O=C(COc1cccc(Cl)c1)NCCCn1nc(-c2ccc(Cl)cc2)ccc1=O	66
CC(=O)NC(=O)/C(C#N)=C/N1CCN(c2ccccc2)CC1	53
C[C@]12CC[C@@H]3c4ccc(OS(=O)(=O)O)cc4CC[C@H]3[C@@H]1CCC2=O	33*!
Cc1nc(-c2ccccn2)n[nH]1	63
COc1ccc(-c2cc(-c3ccccc3)nc(SCC(=O)NCC3CCCO3)c2C#N)cc1 (stereo unspecified)	94
COc1ccccc1-c1nc(=S)c(C(C)=O)c(C)[nH]1	59
NC(=O)C1CCN(c2ccc3cccc(OCc4c(F)cccc4Cl)c3n2)CC1	61
CCOc1ccccc1N1C(=O)/C(=C/C=C/c2ccco2)SC1=S	14*
CCS(=O)(=O)NC1CC(=O)N(c2ccc(C)cc2)C1 (stereo unspecified)	55
O=C(N/N=C\c1cc(Cl)cc(Cl)c1O)c1ccncc1	15
N#C/C(=C\c1c[nH]c2ccccc12)C(=O)Nc1cccc(Cl)c1	51
CCOc1ccc(N2C(=O)S/C(=C\C=C\c3ccco3)C2=O)cc1	54
COc1ccc(C)cc1S(=O)(=O)N1CCN(c2ccc(-c3ccncc3)nn2)CC1	67
CCOc1ccc(S(=O)(=O)Nc2cc(-c3c(O)ccc4ccccc34)c(O)c3ccccc23)cc1	56
SMILES	RMI FANCM FP
NC(=O)Cc1csc(Nc2cccc(C(F)(F)F)c2)n1	29*
CCOc1ccc(-c2[nH]ncc2Oc2cccc(OC)c2)c(O)c1	59
CCOC(=O)N1CCN(C(=O)CSc2nc3c(c(=O)n2-c2ccc(OCC)cc2)SCC3)CC1	81
O=C(O)CCC(=O)Nc1ccccc1SC(F)(F)F	66
Cc1ccc(S(=O)(=O)CCC(=O)Nc2sc3c(c2C(N)=O)CCC(C)C3)cc1 (stereo unspecified)	83
CN1NC(c2ccc(Cl)cc2)/C(=N/OC(=O)c2ccc(Cl)cc2)SC1=S (stereo unspecified)	63
NNc1nc2cc3c(cc2s1)OCCO3	-6*
COC(=O)c1sccc1N/C=C(\C#N)C(=O)c1cccc(CSc2ccc(Cl)cc2)c1	7*
O=C(c1ccccc1)c1ccc(Oc2ccc(C(=O)c3ccccc3)cc2)cc1	56
O=C(CC1S/C(=N\N=C2CCCCC2)NC1=O)Nc1ccc([N+](=O)[O-])cc1 (stereo unspecified)	60
Nc1c(S(=O)(=O)c2cccs2)c2nc3ccccc3nc2n1Cc1ccco1	12*
C[C@]12CCC3c4ccc(OC(=O)CCC(=O)O)cc4CCC3C1CCC2=O (stereo partly specified)	53
O=C(O)c1cccc(Nc2nc3ccccc3nc2NS(=O)(=O)c2ccc(F)cc2)c1	58
CC1(C)OC(=O)C(=Cc2cccn2-c2ccc(OC(F)(F)F)cc2)C(=O)O1	55
Cc1cc(F)ccc1S(=O)(=O)ON1C(=O)c2ccccc2C1=O	27*
N#Cc1c(N)c(C#N)c2c(c1-c1ccco1)Cc1ccccc1-2	12*
CC(C)NC(=O)CCCCn1c(=O)c2ccccc2n(Cc2ccccc2Cl)c1=O	69
Cc1sc(N)c(C(N)=O)c1C	15*
NC(=O)c1ccc[n+](CC(=O)c2ccc(Cl)c(Cl)c2)c1	62
O=C(NC1SC(c2ccccc2)=NC1(O)c1ccccc1)c1ccccc1 (stereo unspecified)	61
CCC(=O)Nc1nc2cc3c(cc2s1)OCCO3	73
Cc1ccc(N2CCN(S(=O)(=O)c3cc(Cl)ccc3Cl)CC2)c(C)c1	64
CC(C)(C)c1ccc(S(=O)(=O)Nc2ccc3c(c2)C(=O)NCCO3)cc1	66
O=C(NCc1ccsc1)c1ccccc1Cl	66
Cc1ccc2nc(C)oc(=O)c2c1	54
SMILES	RMI FANCM FP
O=C(CSCCS(=O)(=O)c1ccc(Cl)cc1)Nc1ccccc1Cl	58
CCOC(=O)Cn1c(-c2cccnc2)nc(-c2ccccc2)c1-c1ccccc1	62
O=C1c2ccc(O)c(O)c2C(=O)c2c(O)ccc(O)c21	43
O=C(CSc1ccc(NC(=O)c2ccccc2F)nn1)NCc1ccc(F)cc1	70
CC(C)c1ccc(NC(=O)CCCn2nc(-c3ccc(Cl)cc3)ccc2=O)cc1	68
Cc1cc(-c2nnc(NC(=O)c3ccno3)o2)n(C)n1	70
CCOc1ccccc1NC(=O)c1cc(=O)c(OCC)cn1C	61
O=C(O)CCC1(c2ccccc2)NC(=O)N(CC(=O)Nc2ccccc2F)C1=O (stereo unspecified)	62
CCCCCOc1ccc(C(=O)NN)cc1	55
CCOC(=O)c1c(N=c2oc3c(OC)cccc3cc2C(=O)Nc2ccc(C)cc2)sc2c1CCCC2	58
COc1cc2cc(C(=O)O)cc(-c3ccc(C)cc3)c2cc1OC	60
CN(C)c1ccc(NC(=O)C2(c3cccs3)CCCC2)cc1	62
C=CCN1CC(c2nc3ccccc3n2CCCOc2ccccc2Cl)CC1=O (stereo unspecified)	64
Cn1nccc1C(=O)N(Cc1ccccn1)c1nc2c(F)cccc2s1	70
CC(C)S(=O)(=O)Nc1ccc2c(c1)NC(=O)C(C)(C)CO2	70
O=C1COc2cc(Cl)ccc2N1Cc1nc(-c2cccnc2)no1	62
COc1ccc2c(C)cc(SCC(=O)c3ccc(OC)c(OC)c3)nc2c1	125
NC(=O)c1ccsc1NC(=O)c1cc(-c2ccccc2)nc2ccccc12	61
Cc1ccc(C)c(S(=O)(=O)n2cccn2)c1	63
COCCN1CCCc2ccc(NC(=O)c3cc(C)cc(C)c3)cc21	65
CCN1CCc2c(sc(NC(=O)CS(=O)(=O)c3ccc(F)cc3)c2C(N)=O)C1	13*
Cc1c(C)n2c3c(=O)n(CCN4CCCCC4)c(=O)n(C)c3nc2n1CCc1ccccc1	71
O=C(N=Nc1c(O)[nH]c2ccc([N+](=O)[O-])cc12)c1ccncc1	62
COCCN1CCCc2ccc(N)cc21	-72*
CC(C)N1CCc2c(sc(N)c2C(N)=O)C1	-30*
CN(C)c1ccc(C(=O)Nc2c3c(nn2C)CCC3)cc1	62
CCCN1CCCc2cc(CCNC(=O)C3CCCCC3)ccc21	69
